The values below come from PubChem BioAssay (Tox21).

Results filed as inconclusive are left out. Where a call stands in place of a potency, no number is given. The source made the active and inactive calls. Calls come from the whole dose curve.

The target in the test is Beta-2 adrenergic receptor (Homo sapiens) (UniProt P07550). Put plainly: Adrenergic beta2 receptor (ADRB2) small molecule antagonists, cell-based qHTS assay (AID 1963592). Note: nearly all actives have a fitted effect of over 50% in size. The settings on record: CHO-ADRB2 cells, isoproterenol-stimulated cAMP HTRF ratio, 0.5 h; series mostly up to 92.4 µM; activity change, negative = inhibition: at the top concentration. An excerpt: U.S. Tox21 Program National Center for Advancing Translational Sciences [NCATS] Division of Preclinical Innovation [DPI] U.S. Environmental Protection Agency [EPA] National Institutes of Environmental Health Sciences [NIEHS] National Toxicology Program [NTP] U.S. Food and Drug Administration [FDA] Tox21 Assay Overview: Beta adrenergic receptors (Beta-ARs) belong to the G-protein coupled receptor (GPCR) superfamily, includes three subtypes - beta1, beta2, and beta3. Beta1-AR is the predominant receptor subtype expressed in the heart, and beta2-AR is expressed in the kidney, lung, blood vessel and in the heart, and beta3 is found in the adipocytes. Beta1 and 2 ARs couple to Gs protein and elevate cyclic adenosine mono phosphate (cAMP), which activates protein kinase A and leads to the downstream signaling responsible for the physiological actions. Beta-AR agonists or antagonists are the most prescribed therapeutic agents for heart failure and asthma, and these were one of the first target receptors for the rational drug design. Tox21 10K compound library was screened using the cAMP-Gs dynamic assay (Cisbio Bioassays, Shelton, CT) to identify agonists/antagonists of the Gs-coupled human adrenergic, beta2 receptor (ADRB2) in the CHO-ADRB2 cell line (Codex BioSolutions, Inc. Gaithersburg, MD), which stably over-expresses ADRB2. The principle of cAMP-Gs dynamic assay is based on HTRF technology, which facilitates the fluorescence resonance energy transfer (FRET) between donor Europium cryptate and acceptor d2-labeled cAMP. The cAMP generated within cells competes with the red acceptor, d2-labled cAMP, for binding to the monoclonal anti-cAMP-cryptate (Europium donor). An increase in intracellular cAMP leads to the disruption of FRET signal, and the signal is inversely proportional to the cAMP concentration. Propranolol HCl (Sigma-Aldrich, St. Louis, MO) was used as a positive control in the screening.
Chain of Beta-2 adrenergic receptor (Homo sapiens) (P07550 whole entry, looked up): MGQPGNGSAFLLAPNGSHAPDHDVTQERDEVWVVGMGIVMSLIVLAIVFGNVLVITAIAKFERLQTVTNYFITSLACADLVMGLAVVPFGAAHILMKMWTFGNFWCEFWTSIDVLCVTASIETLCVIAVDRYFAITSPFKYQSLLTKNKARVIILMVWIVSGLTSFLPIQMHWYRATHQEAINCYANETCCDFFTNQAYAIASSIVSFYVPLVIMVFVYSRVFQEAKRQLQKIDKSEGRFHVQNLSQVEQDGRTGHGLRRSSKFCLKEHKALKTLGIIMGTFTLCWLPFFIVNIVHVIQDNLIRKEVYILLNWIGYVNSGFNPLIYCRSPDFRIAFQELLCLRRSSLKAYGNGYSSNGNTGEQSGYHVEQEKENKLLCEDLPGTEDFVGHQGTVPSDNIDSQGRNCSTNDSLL
Tox21 Assay Protocol Summary: CHO-ADRB2 cells were dispensed at 1,000/well in 4uL assay medium into white/solid 1536-well plates (Greiner Bio-One North America Inc., Monroe, NC) using a Multidrop Combi dispenser (ThermoFisher Scientific, Waltham, MA). The assay plates were incubated at 37C and 5% CO2 for an overnight (18-20hr). Then positive control and test compounds dissolved in DMSO were transferred to the assay plates at 23nL using a Pintool station (Wako, San Diego, CA). Following the compound and positive control transfer, 1uL agonist-stimulation mix containing 1nM Isoproterenol HCl, 100uM IBMX and 25uM Ro-20-1724 was added to each well of the assay plates using BioRAPTR Flying Reagent Dispenser (FRD, Beckman Coulter, Brea, CA). The assay plates were incubated at room temperature for 0.5hr. Then 2.5ul each d2-labled cAMP and anti-cAMP-cryptate solutions were added separately to each well of the assay plates using an FRD and the assay plates were incubated at room temperature for 1hr. The fluorescence signal was measured at two different wavelengths (665nm and 615nm) using an Envision plate reader (Perkin Elmer, Shelton, CT). Data were expressed as the ratio of 665 nm/615 nm.
For the compound `O=C(OCCOCCOC(=O)c1ccccc1)c1ccccc1`, the Potency result is “inactive”.

For `CCCCC1C(=O)N(c2ccccc2)N(c2ccccc2)C1=O`, the Potency result is “inactive”.

For `CCC(=O)/C=C/C1C(C)=CCCC1(C)C` (stereo not given), the Potency entry was “inactive”.

Turning to `Cc1ccc(C)c(O)c1`, the Potency entry was “inactive”.

With `O=S(=O)(O)c1ccc(O)cc1`, the Potency result was “inactive”.

Regarding `COc1c(Cl)c(Cl)c(Cl)c(Cl)c1Cl`, the Potency result was “inactive”.

For `CCOC(=O)NNc1nncc2ccccc12`, the “activity change, negative = inhibition” value is 0.196% [at 42.5 µM] (inactive).

For the compound `O=c1[nH]cnc2c1ncn2[C@H]1CC[C@@H](CO)O1`, the Potency entry is “inactive”.

Take `O=C(O)CC(C(=O)O)C(CC(=O)O)C(=O)O` (stereo not given): the Potency result is “inactive”.

Take `CC(=O)O[C@]1(C(C)=O)CC[C@H]2[C@@H]3C=C(Cl)C4=CC(=O)CC[C@]4(C)[C@H]3CC[C@@]21C`: the Potency result was “inactive”.

For `CC(O)COCC(C)O` (stereo not given), the Potency result is “inactive”.

For `COc1ccc(Nc2ccccc2)c(C)c1`, the “activity change, negative = inhibition” value was -3.96% (inactive).

For the compound `O=C1NC(=O)C(c2ccccc2)(c2ccccc2)N1`, the Potency entry was “inactive”.

Take `CNNCc1ccc(C(=O)NC(C)C)cc1`: the Potency entry is “inactive”.

As for `OCCO`, the Potency entry was “inactive”.

As to `CC/C(C)=N/O`, the Potency entry was “inactive”.

Take `COC(C)COC(C)COC(C)CO` (stereo not given): the Potency entry is “inactive”.

Take `NC(=O)NO`: the Potency result was “inactive”.

As to `CCO[Si](CCC#N)(OCC)OCC`, the Potency result is “inactive”.

As to `OC[C@H]1O[C@H](O[C@]2(CCl)O[C@H](CCl)[C@@H](O)[C@@H]2O)[C@H](O)[C@@H](O)[C@H]1Cl`, the Potency entry is “inactive”.

Turning to `CC(=O)CC(=O)N(C)C`, the Potency entry was “inactive”.

`CC1(C)C(=O)N(Cl)C(=O)N1Cl`: the Potency entry was “inactive”.

With `C/C=C/c1ccc(OCC)c(O)c1`, the Potency result was “inactive”.

For the compound `CC1(C)[C@@H]2CC[C@@]1(C)C(=O)C2`, the Potency result is “inactive”.

Consider `CCCc1cc(=O)[nH]c(=S)[nH]1`, for which the Potency entry was “inactive”.

For the compound `OC(Cn1cncn1)(Cn1cncn1)c1ccc(F)cc1F`, the Potency result is “inactive”.

As to `NS(=O)(=O)c1cc(C(=O)O)c(NCc2ccco2)cc1Cl`, the Potency entry is “inactive”.

For the compound `COc1cc(OC)c(C(=O)CCCN2CCCC2)c(OC)c1`, the Potency entry is “inactive”.

Regarding `CCCCCCCCCCO`, the Potency entry is “inactive”.

Regarding `CCCCCCc1ccc(O)cc1O`, the Potency result was “inactive”.

`C/C=C/c1ccc(OC)cc1`: the Potency result is “inactive”.

On to `CC(C)=CCCC(C)CCO` (stereo not given), for which the Potency result was “inactive”.

Consider `NC(=O)c1cccnc1`, for which the Potency entry is “inactive”.

Turning to `CCCCCCCCCCCCCC(=O)O`, the Potency result was “inactive”.

Turning to `O=S1(=O)CC=CC1`, the Potency entry is “inactive”.

For the compound `CCCCCCCCCCCC[N+](C)(C)C`, the Potency entry is “inactive”.

Turning to `Cc1ccccc1C=O`, the Potency result is “inactive”.

For the compound `CCCCCC(N)=O`, the Potency entry is “inactive”.

Regarding `Oc1ccccc1`, the Potency entry was “inactive”.

Turning to `O=S(=O)(O)c1ccc2cc(O)ccc2c1`, the Potency entry was “inactive”.
